In PubChem BioAssay (EPA / NIEHS) one finds AC50 and outcome data, which are given here for three compounds.

Active and inactive are the calls of the source. The calls were made as follows: active = hit-call score of the fitted dose curve at least 0.9, where 1 is the maximum; inactive = score below 0.9.

Read-out in assay [1]: Transforming growth factor beta 1 (TGFb1), TGFB1 (gene 7040)
Kind of assay: BSK_KF3CT_TGFb1: BioMAP Diversity Plus: KF3CT Assay for Transforming growth factor beta 1 (TGFb1) Biomarker Activity (AID 2283072). As to conditions: primary human keratinocytes with fibroblasts; actives raise or lower the signal. The method in brief: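 ELISA quantifies TGF-b1 at 24 h post-dose in a primary human skin co-culture of keratinocytes and fibroblasts, with gain or loss judged against DMSO. Parallel SRB total-protein staining flags overt cytotoxicity.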

Read-out in assay [2]: C-C motif chemokine 2 (Homo sapiens) (UniProt P13500)
Kind of assay: BSK_KF3CT_MCP1: BioMAP Diversity Plus: KF3CT Assay for Monocyte Chemoattractant Protein 1 (MCP1/CCL2) Biomarker Activity (AID 2283073). Particulars: primary human keratinocytes with fibroblasts; actives raise or lower the signal. An outline of the steps: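 Keratinocytes and foreskin fibroblasts were co-cultured, dosed with chemical, and sampled 24 h later. MCP-1 was quantified by ELISA, and the endpoint was analyzed with bidirectional fitting using DMSO as negative control.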

Read-out in assay [3]: Matrix Metallopeptidase 9 (MMP9), MMP9 (gene 4318)
Kind of assay: BSK_KF3CT_MMP9: BioMAP Diversity Plus: KF3CT Assay for Matrix Metallopeptidase 9 (MMP9) Biomarker Activity (AID 2283074).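 As to AC50: MMP9 protein level quantified by ELISA in the co-culture.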 As to conditions: primary human keratinocytes with fibroblasts; actives raise or lower the signal. The method in brief:
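MMP-9 quantified by ELISA after 24 h chemical treatment of primary human skin keratinocyte/fibroblast co-cultures; gain or loss fitted against DMSO, with parallel SRB staining (0.1% SRB, 560 nm) for overt cytotoxicity.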

Read-out in assay [4]: urokinase plasminogen activator (uPA), PLAU (gene 5328)
Kind of assay: BSK_KF3CT_uPA: BioMAP Diversity Plus: KF3CT Assay for urokinase plasminogen activator (uPA) Biomarker Activity (AID 2283075). Particulars: primary human keratinocytes with fibroblasts; actives raise or lower the signal. The method in brief: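 ELISA read-out of uPA 24 h after dosing human skin keratinocytes co-cultured with foreskin fibroblasts. Signal change fitted both ways relative to DMSO; sulforhodamine B on parallel cultures marks overt cytotoxicity.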

Read-out in assay [5]: CD40, CD40 (gene 958)
Kind of assay: BSK_LPS_CD40: BioMAP Diversity Plus: LPS Assay for CD40 Biomarker Activity (AID 2283076). Particulars: primary human HUVEC with PBMC; actives raise or lower the signal. The method in brief: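 CD40 signal, measured by ELISA, is fitted in both directions relative to DMSO vehicle. The system is an LPS-driven human vascular primary co-culture of endothelial cells and PBMC, sampled 24 h after compound addition.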

Read-out in assay [6]: E-selectin (Homo sapiens) (UniProt P16581)
Kind of assay: BSK_LPS_Eselectin: BioMAP Diversity Plus: LPS Assay for Eselectin Biomarker Activity (AID 2283077). As to conditions: primary human HUVEC with PBMC; actives raise or lower the signal. The method in brief: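 Signal of E-selectin, detected by ELISA, served as the endpoint; cells were umbilical vein endothelium with PBMC, read 24 h after treatment. DMSO defined baseline, and both increases and decreases were fitted.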

Read-out in assay [7]: Interleukin-8 (IL8), CXCL8 (gene 3576)
Kind of assay: BSK_LPS_IL8: BioMAP Diversity Plus: LPS Assay for Interleukin-8 (IL8) Biomarker Activity (AID 2283078). As to conditions: primary human HUVEC with PBMC; actives raise or lower the signal. An outline of the steps:
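Endothelial cells and PBMC from human donors are co-cultured, treated with chemicals and LPS, then assayed for IL-8 by ELISA after 24 h. Parallel SRB staining (0.1% SRB after 10% TCA fixation, 560 nm) flags cytotoxicity.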

Assay [8] in a line: BSK_LPS_SRB: Viability Assessment in the BioMAP Diversity Plus: LPS Assay (AID 2283079).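 Also: total protein by sulforhodamine B absorbance as a cytotoxicity measure; measured one day after compound addition; fitted in both directions against DMSO so loss or gain of signal counts.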 As to conditions: primary human HUVEC with PBMC. An outline of the steps: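 Overt cytotoxicity was gauged by sulforhodamine B total-protein staining in a primary human vascular endothelial and mononuclear cell co-culture 24 h post-dosing. Activity was fitted in both directions relative to DMSO.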

Read-out in assay [9]: Interleukin-1 alpha (IL1a), IL1A (gene 3552)
Kind of assay: BSK_LPS_IL1a: BioMAP Diversity Plus: LPS Assay for Interleukin-1 alpha (IL1a) Biomarker Activity (AID 2283080). Particulars: primary human HUVEC with PBMC; actives raise or lower the signal. The method in brief:
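Measured: IL-1 alpha via ELISA at 24 h in LPS-activated human umbilical vein endothelium–PBMC co-culture. Baseline: DMSO, bidirectional fitting.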

Read-out in assay [10]: Monocyte Chemoattractant Protein-1 (MCP1), CCL2 (gene 6347)
Kind of assay: BSK_LPS_MCP1: BioMAP Diversity Plus: LPS Assay for Monocyte Chemoattractant Protein-1 (MCP1) Biomarker Activity (AID 2283081).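 As to AC50: secreted MCP-1 protein quantified by ELISA in culture supernatant.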 As to conditions: primary human HUVEC with PBMC; actives raise or lower the signal. An outline of the steps: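 LPS-stimulated HUVEC/PBMC co-culture; chemical, 24 h; MCP-1 by ELISA; bidirectional fit vs DMSO; cytotoxicity via SRB (0.1% stain, 10% TCA fix, 560 nm) in parallel wells.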

The nature of assay [11]: BSK_LPS_PGE2: BioMAP Diversity Plus: LPS Assay for Prostaglandin E2 (PGE2) Biomarker Activity (AID 2283082).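 As to AC50: secreted prostaglandin E2 measured by ELISA in LPS-stimulated co-culture.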 As to conditions: primary human HUVEC with PBMC; actives raise or lower the signal. An outline of the steps:
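PGE2 release measured by ELISA in an LPS-activated co-culture of human umbilical vein endothelial cells and peripheral blood mononuclear cells, read at 24 h post-dosing. DMSO served as baseline for bidirectional curve fitting.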

Read-out in assay [12]: Tissue Factor, F3 (gene 2152)
Kind of assay: BSK_LPS_TissueFactor: BioMAP Diversity Plus: LPS Assay for Tissue Factor Biomarker Activity (AID 2283084). Particulars: primary human HUVEC with PBMC; actives raise or lower the signal. An outline of the steps:
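In this co-culture system of umbilical vein endothelium with PBMC, stimulated with LPS, cell-surface CD142 is detected by ELISA at 24 h. Endpoint values derive from bidirectional fitting, DMSO serving as baseline.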

Read-out in assay [13]: Tumor necrosis factor (Homo sapiens) (UniProt P01375)
Kind of assay: BSK_LPS_TNFa: BioMAP Diversity Plus: LPS Assay for Tumour Necrosis Factor alpha (TNFa) Biomarker Activity (AID 2283085).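 As to AC50: TNFa protein level quantified by ELISA in the co-culture.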 As to conditions: primary human HUVEC with PBMC; actives raise or lower the signal. The method in brief:
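TNFa was quantified by ELISA in LPS-activated co-cultures of human endothelial cells and PBMC, 24 h post-dosing. Both increases and decreases versus DMSO were fitted.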

Read-out in another assay: CD38, CD38 (gene 952)
Kind of assay: BSK_SAg_CD38: BioMAP Diversity Plus: SAg Assay for CD38 Biomarker Activity (AID 2283087). Particulars: primary human HUVEC with PBMC; actives raise or lower the signal. An outline of the steps: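 CD38 quantified by ELISA (fluorescence) in a superantigen-activated endothelial cell–PBMC co-culture at 24 h post-dose. Activity fitted in both directions relative to DMSO; parallel SRB and Alamar Blue cytotoxicity read-outs.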

Read-out in assay [14]: CD40, CD40 (gene 958)
Kind of assay: BSK_SAg_CD40: BioMAP Diversity Plus: SAg Assay for CD40 Biomarker Activity (AID 2283088). As to conditions: primary human HUVEC with PBMC; actives raise or lower the signal. The method in brief:
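Fluorescence ELISA read-out of CD40 from umbilical vein endothelium plus peripheral blood mononuclear cells, sampled 24 h after dosing. Values come from bidirectional curve fitting with DMSO as baseline.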

Read-out in a further assay: CD69, CD69 (gene 969)
Kind of assay: BSK_SAg_CD69: BioMAP Diversity Plus: SAg Assay for CD69 Biomarker Activity (AID 2283089).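 As to AC50: cell surface CD69 protein quantified by ELISA with fluorescence detection.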 Particulars: primary human HUVEC with PBMC; actives raise or lower the signal. The method in brief: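 Values derive from bidirectional fitting relative to DMSO vehicle. Cells: umbilical vein endothelium plus peripheral blood mononuclear cells, treated 24 h before fluorescent ELISA for CD69.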

Read-out in assay [15]: Monocyte Chemoattractant Protein-1 (MCP1), CCL2 (gene 6347)
Kind of assay: BSK_SAg_MCP1: BioMAP Diversity Plus: SAg Assay for Monocyte Chemoattractant Protein-1 (MCP1) Biomarker Activity (AID 2283090). Particulars: primary human HUVEC with PBMC; actives raise or lower the signal. An outline of the steps:
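Values derive from bidirectional fitting of ELISA-measured MCP1 against DMSO controls. Readings were taken 24 h after dosing human vascular endothelial cells co-cultured with peripheral blood mononuclear cells under superantigen stimulation.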

Read-out in assay [16]: E-selectin (Homo sapiens) (UniProt P16581)
Kind of assay: BSK_SAg_Eselectin: BioMAP Diversity Plus: SAg Assay for Eselectin Biomarker Activity (AID 2283091). Particulars: primary human HUVEC with PBMC; actives raise or lower the signal. An outline of the steps:
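Primary human endothelial cells and peripheral blood mononuclear cells were co-cultured and exposed to chemical for 24 hours. E-selectin levels were then quantified by ELISA, with bidirectional curve fitting normalised to DMSO controls.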

Read-out in assay [17]: Macrophage colony-stimulating factor (MCSF), CSF1 (gene 1435)
Kind of assay: BSK_LPS_MCSF: BioMAP Diversity Plus: LPS Assay for Macrophage colony-stimulating factor (MCSF) Biomarker Activity (AID 2283083). As to conditions: primary human HUVEC with PBMC; actives raise or lower the signal. The method in brief: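 Compound is added to a human vascular primary co-culture of umbilical vein endothelium and blood mononuclear cells. After 24 h, M-CSF is quantified by ELISA. Signal changes are fitted in both directions against DMSO.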

Read-out in assay [18]: Vascular cell adhesion molecule 1 (VCAM1), VCAM1 (gene 7412)
Kind of assay: BSK_LPS_VCAM1: BioMAP Diversity Plus: LPS Assay for Vascular cell adhesion molecule 1 (VCAM1) Biomarker Activity (AID 2283086). Particulars: primary human HUVEC with PBMC; actives raise or lower the signal. The method in brief: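 VCAM-1 quantified by ELISA in an LPS-activated co-culture of human endothelial cells and peripheral blood mononuclear cells, read 24 h post-treatment. Fitted in both directions versus DMSO; parallel SRB staining flags overt cytotoxicity.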

Sequence of E-selectin (Homo sapiens) (P16581 whole entry, looked up): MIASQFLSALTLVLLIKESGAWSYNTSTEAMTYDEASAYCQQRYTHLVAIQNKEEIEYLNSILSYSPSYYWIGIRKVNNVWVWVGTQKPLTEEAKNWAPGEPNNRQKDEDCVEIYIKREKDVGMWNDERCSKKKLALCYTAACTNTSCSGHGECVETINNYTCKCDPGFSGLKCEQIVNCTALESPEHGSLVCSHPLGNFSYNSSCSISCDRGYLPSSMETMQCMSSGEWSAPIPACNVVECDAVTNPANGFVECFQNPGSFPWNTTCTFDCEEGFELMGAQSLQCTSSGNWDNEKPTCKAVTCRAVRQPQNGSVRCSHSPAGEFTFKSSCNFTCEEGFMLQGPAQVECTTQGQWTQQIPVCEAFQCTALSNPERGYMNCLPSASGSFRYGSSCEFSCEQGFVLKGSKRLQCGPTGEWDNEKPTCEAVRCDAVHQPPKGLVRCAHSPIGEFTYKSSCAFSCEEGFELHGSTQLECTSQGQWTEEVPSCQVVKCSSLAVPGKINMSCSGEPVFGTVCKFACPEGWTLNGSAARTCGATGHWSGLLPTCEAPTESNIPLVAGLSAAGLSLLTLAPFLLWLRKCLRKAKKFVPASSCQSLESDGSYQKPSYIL
Sequence of Tumor necrosis factor (Homo sapiens) (P01375 whole entry, looked up): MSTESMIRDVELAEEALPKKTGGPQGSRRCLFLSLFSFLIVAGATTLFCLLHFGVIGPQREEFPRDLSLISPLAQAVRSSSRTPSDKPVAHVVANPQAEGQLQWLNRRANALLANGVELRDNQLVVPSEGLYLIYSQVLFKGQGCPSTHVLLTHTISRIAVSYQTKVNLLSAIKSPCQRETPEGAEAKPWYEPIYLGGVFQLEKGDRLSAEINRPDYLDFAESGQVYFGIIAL

As to `Cc1oc(-c2ccccc2)nc1CCOc1ccc(C[C@H](Nc2ccccc2C(=O)c2ccccc2)C(=O)O)cc1`, the AC50 in assay [1] is 7.38 µM (active); in assay [2], 5.22 µM (active); in assay [3], 6.66 µM (active); in assay [4] it was 7.7 µM (active); with CD40, CD40 (gene 958) [5] it was 30.2 µM (active); in [6], 30.8 µM (active). Besides, the AC50 in assay [7] is 29.1 µM (active); in assay [8], 20.6 µM (active); in [9], 20 µM (active); in assay [10] it was 16.1 µM (active); in assay [11], 8.83 µM (active); in assay [12], 31.6 µM (active). Further, the AC50 in [13] is 30.4 µM (active); with CD38, CD38 (gene 952) it was 28.6 µM (active); with CD40, CD40 (gene 958) [14], 30 µM (active); in the assay with CD69, CD69 (gene 969), 14.4 µM (active); in assay [15], 24.1 µM (active); in [16] it was 31.5 µM (active).

Consider `CCc1ccc(CCOc2ccc(CC3SC(=O)NC3=O)cc2)nc1` (stereo unspecified), for which the outcome in assay [1] is “inactive”; in [2], “inactive”; in [3] it was “inactive”; in [4] it was “inactive”; with CD40, CD40 (gene 958) [5], “inactive”; in assay [7], “inactive”. Besides, the result in assay [8], in assay [9], in assay [10], in [11], in assay [17] and in assay [12] was inactive. Also, the outcome was “inactive” in [13]; “inactive” in assay [18]; “inactive” with CD38, CD38 (gene 952); “inactive” with CD40, CD40 (gene 958) [14]; “inactive” in the assay with CD69, CD69 (gene 969); “inactive” in assay [15]. The result in [16] was inactive.

For `CN1CCC[C@H]1c1cccnc1`, the outcome is “inactive” in assay [1]; “inactive” in assay [2]; “inactive” in assay [3]; “inactive” in assay [4]; “inactive” in the assay with CD40, CD40 (gene 958) [5]; “inactive” in assay [7]. The outcome in assay [8], in assay [9], in [10], in assay [11], in [17] and in [12] was inactive. The outcome was “inactive” in assay [13]; “inactive” in [18]; “inactive” in the assay with CD38, CD38 (gene 952); “inactive” with CD40, CD40 (gene 958) [14]; “inactive” with CD69, CD69 (gene 969); “inactive” in assay [15]. The result in [16] was inactive.

One may read the AC50 as the midpoint of the concentration-response curve, whichever way the signal moves.
